G9a block: qHTS Assay for Inhibitors of Histone Lysine Methyltransferase G9a; Histone-lysine N-methyltransferase EHMT2 (Homo sapiens), Q96KQ7; G9a H3K9 monomethylation, AlphaScreen, 2 h; Potency, µM (top dose mostly 102 µM), usual class: inhibitors; 350,000 tested, 8.8% active; also: nearly all actives have a fitted effect of over 75% in size
Target sequence (Q96KQ7 913-1193 limits assumed): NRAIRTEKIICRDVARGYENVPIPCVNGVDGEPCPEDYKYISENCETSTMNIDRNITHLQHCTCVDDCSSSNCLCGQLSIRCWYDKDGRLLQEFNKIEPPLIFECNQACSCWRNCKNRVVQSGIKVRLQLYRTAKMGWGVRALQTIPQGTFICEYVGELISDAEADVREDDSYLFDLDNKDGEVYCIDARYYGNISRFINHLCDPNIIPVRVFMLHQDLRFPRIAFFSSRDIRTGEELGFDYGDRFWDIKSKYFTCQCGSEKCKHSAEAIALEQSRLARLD
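Using a bead-based AlphaScreen, monomethylated H3K9 product from 2 h room-temperature reactions (G9a 20 nM, peptide 500 nM, SAM 20 uM) was detected with 0.5 ug/mL rabbit anti-H3K9me1 antibody.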
BAZ2B block: qHTS Assay for Inhibitors of BAZ2B; AID 504333, 2011; 360,000 tested, 4.4% active; Potency, µM (top dose mostly 114 µM), actives largely listed as inhibitors; Bromodomain adjacent to zinc finger domain protein 2B (Homo sapiens), Q9UIF8; AlphaScreen BAZ2B-H3K14Ac peptide displacement; also: nearly all actives have a fitted effect of over 60% in size
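Compounds, titrated to a top concentration of 110 uM, were incubated 30 min at room temperature with preformed BAZ2B/acetyl-K14 H3 peptide complex (50 nM each). Proximity signal was measured by AlphaScreen after 20 min with beads.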
JMJD2A Tudor inh: qHTS Assay for Inhibitors of JMJD2A-Tudor Domain; Lysine-specific demethylase 4A (Homo sapiens), O75164; AlphaScreen JMJD2A-Tudor / H3K4me3 peptide binding; Potency, µM (titrated, usually from 114 µM), usual class: inhibitors; 390,000 tested, 4.4% active; AID 504339, 2011; also: nearly all actives have a fitted effect of over 50% in size
HP1b chromo inh: HTS for Inhibitors of HP1-beta Chromodomain Interactions with Methylated Histone Tails. Potency, µM (series often up to 114 µM), actives largely listed as inhibitors. 390,000 tested, 0.56% active. AID 540317, 2011. AlphaScreen HP1-beta / biotin-H3K9me3 peptide binding; also: nearly all actives have a fitted effect of over 70% in size
Target sequence (P83916 whole entry, looked up): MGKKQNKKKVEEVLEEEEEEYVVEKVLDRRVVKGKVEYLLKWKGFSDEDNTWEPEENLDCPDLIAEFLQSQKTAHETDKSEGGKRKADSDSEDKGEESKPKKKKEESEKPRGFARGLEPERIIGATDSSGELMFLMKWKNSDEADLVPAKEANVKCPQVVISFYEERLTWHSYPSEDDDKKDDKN
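AlphaScreen: HP1-beta (50 nM) preformed 30 min with biotin-H3(1-18)K9me3 peptide (50 nM) in PBS pH 7.4, 0.01% Tween-20. Compound added for 30 min at RT, then streptavidin donor/nickel chelate acceptor beads (10 ug/mL) for 30 min.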
L3MBTL1 inh: qHTS Assay for the Inhibitors of L3MBTL1; Lethal(3)malignant brain tumor-like protein 1 (Homo sapiens), Q9Y468; 230,000 tested, 0.66% active; AID 485360, 2010; Potency, µM (series often up to 57.1 µM), usual class: inhibitors; AlphaScreen L3MBTL1–H3K9me1 peptide binding; also: nearly all actives have a fitted effect of over 60% in size
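Displacement of a biotinylated histone H3(1-15) peptide monomethylated at Lys9 (75 nM) from L3MBTL1 (50 nM) was measured by AlphaScreen after a 30 min room-temperature compound incubation; cefsulodin titration served as intraplate control.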
Sfp inh: qHTS Assay for Inhibitors of Bacillus subtilis Sfp phosphopantetheinyl transferase (PPTase); Potency, µM, usual class: inhibitors; Biochemical Sfp PPTase activity, qHTS; 310,000 tested, 3.5% active; 4'-phosphopantetheinyl transferase ffp (Bacillus subtilis), Q9F4F7;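 also: the enzyme is Sfp with the accession as filed and its product quenches rhodamine fluorescence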
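Step 1, compound plus 15 nM Sfp-PPTase, 15 min, room temperature. Step 2, add rhodamine-CoA (5 uM) and BHQ-2-YbbR (12.5 uM). Step 3, read 525/598 nm fluorescence at 0 and 30 min.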
A number is an active result; . = inactive; ? = inconclusive; / = no result shown; ! = not active in a repeat; [ ] = dose if it differs, or a comment. A selection: hits, their analogues and other compounds. The true share with any hit is near 12%. Calls follow the shape of the dose curve; as a rule, active = well fitted curve in the direction sought with a large enough effect; inconclusive = small, poorly fitted or top-dose-only effect, or another doubt; inactive = no such curve, though single readings can be large; an effect the other way counts as inactive or inconclusive.

SMILES	G9a block	BAZ2B block	JMJD2A Tudor inh	HP1b chromo inh	L3MBTL1 inh	Sfp inh
N#CC1=C(SCC(=O)Nc2ccccc2)NC(=O)CC1c1ccco1 (stereo not drawn)	/	/	?	.	/	/
COc1ccc(C2C(C#N)=C(N)N(c3cccnc3)C3=C2C(=O)CC(C)(C)C3)cc1OC (stereo not drawn)	35µM	.	.	.	.	.
Cc1ccc(OC2=NS(=O)(=O)c3ccccc32)cc1	?	?	?	.	/	.
COCCCNC(=S)N/N=C/c1ccc(OC)cc1	/	.	.	.	.	.
CC(=O)c1c(C)[nH]c(C(=O)OCC(=O)Nc2ccc(Cl)c(S(=O)(=O)N(C)C)c2)c1C	/	70.8µM	.	.	.	.
Cc1cc(C)cc(NS(=O)(=O)c2ccc(N3CCCCS3(=O)=O)cc2)c1	.	.	.	.	/	/
COc1ccccc1NC(=O)Cn1c(=O)n(Cc2nc(-c3ccccc3)no2)c(=O)c2ccccc21	.	.	.	.	/	/
C#CCOCCOCCOCCNc1nc(N2CCN(C(=O)C(Cc3ccc(O)cc3)n3cc(C(N)CC(C)C)nn3)CC2)nc(N2CCN(C(=O)C(Cc3cc4ccccc4[nH]3)n3cc(C(N)C(C)CC)nn3)CC2)n1 (stereo not drawn)	?	50µM	/	/	.	.
O=C(O)CCN1CCc2ccccc2C1c1cccs1 (stereo not drawn)	50µM	.	.	.	.	.
Nc1ncnc2c1ncn2[C@@H]1O[C@H](CO)[C@H](O)[C@H]1O	.[12.7 µM]	/	/	/	/	/
COc1ccccc1C(=O)N/C(=C\c1ccccc1)C(=O)NC(C)C(=O)O (stereo not drawn)	.	.	.	.	.	.
CC1=C(/C=C/C(C)=C/C=C/C(C)=C/C=C/C=C(C)/C=C/C=C(C)/C=C/C(=O)[C@]2(C)CC(O)CC2(C)C)C(C)(C)CC(O)C1 (stereo partly drawn)	.[2.33 µM]	/	/	/	/	.
COc1ccc(NC(=O)CCS(=O)(=O)c2nc(-c3ccc4c(c3)OCO4)cc(C(F)(F)F)n2)cc1OC	11.2µM	.	.	.	/	/
C=C1CCN(C(CC(C)C)C(=O)Nc2nc3ccc(Cl)cc3s2)S(=O)(=O)c2ccccc21 (stereo not drawn)	/	/	.	.	/	.
CC(=O)Nc1nnc(SCC(=O)c2ccc3c(c2)Cc2ccccc2-3)s1	.	.	.	.	.	.
CC(C)CC(=O)Nc1ccc(C(=O)CN2CCN(c3ccc(O)cc3)CC2)cc1	5.01µM	50.1µM	?	.	/	56.2µM
CCc1ccc(C(=O)c2cn(CC(=O)Nc3ccc4c(c3)OCCO4)c3ccc(CC)cc3c2=O)cc1	.	79µM	.	.	/	/
CC1=CC(=Nc2c(C)n(C)n(-c3ccccc3)c2=O)C=C(C)C1=O	40µM	.	.	?	.	79µM
c1ccc(CN2CCC(N3CCN(Cc4ccc5c(c4)OCO5)CC3)CC2)cc1	.	.	.	.	/	.
Cn1nc(-c2cccnc2)nc2c(=O)n(C)c(=O)nc1-2	/	/	.	.	/	/
Cc1ccc2nc(N(CCCN(C)C)C(=O)c3ccc4ncsc4c3)sc2c1	14µM	?	40µM	.	/	40µM
CCN(c1ccc(NC(=O)COC(=O)c2ccc3ccccc3n2)cc1)C(C)C	?	35µM	25µM	22µM	?	.
Cc1ccc(C(=O)N(Cc2ccc(N(C)C)cc2)CC2CCCO2)cc1 (stereo not drawn)	13µM	35µM	?	.	/	/
N#C/C(N=Nc1ccccc1O)=N\Nc1ccccc1O	?	11.2µM	22.4µM	15.8µM	?	/
N#CCCSc1ccccc1NC(=O)c1cc(=O)c2ccccc2o1	20µM	.	.	.	/	22µM
SMILES	G9a block	BAZ2B block	JMJD2A Tudor inh	HP1b chromo inh	L3MBTL1 inh	Sfp inh
O=C(Nc1ccc(S(=O)(=O)N(Cc2ccccc2)c2ccccc2)cc1)c1ccc(F)cc1	.	.	.	.	/	/
Cc1ccc2c(c1)sc[n+]2Cc1ccccc1	?	70.8µM	28.2µM	.	.	25.1µM
CCn1ccc2cc(S(=O)(=O)N3CCC(C(=O)NCc4cccc(C)c4)CC3)ccc21	.	.	.	.	/	/
CCOC(=O)c1sc(NC(=O)CNCc2ccccn2)c(C(=O)OCC)c1C	/	28.2µM	?	.	.	.
CCCN(C(=O)COc1cc(=O)n(CC)c2ccccc12)c1ccc(C(C)C)cc1	.	?	.	.	/	/
CC(=O)c1cc(-c2ccccc2)n(CCC(=O)NC2CCC(C)CC2)c1C (stereo not drawn)	.	.	.	.	.	.
COc1ccc(NC(=O)c2ccccc2)cc1	.[0.501 µM]	.	.	.	.	/
CC1CN(c2c3c(nc4ncnn24)CCCC3)CC(C)O1 (stereo not drawn)	3.2µM	.	.	.	.[11.4 µM]	.
NC(=O)c1ccc(NC(=O)COc2coc(CN3CCc4ccccc4C3)cc2=O)cc1	50.1µM	?	.	.	.	/
COc1ccc(C/C(C)=N/NC(=O)c2cccnc2)cc1	.	?	32µM	.	.	.
COc1cc(OC)cc(C(=O)Nc2ccc(S(=O)(=O)Nc3cnc4ccccc4n3)cc2)c1	/	/	.	.	/	/
Oc1cncc(-c2cccnc2)c1	.[0.501 µM]	.	.	.	.	/
CCN(CC)CCCNC(=O)c1ccc(Cn2c(SCc3ccccc3)nc3cccnc32)cc1	.	.	.	.	/	/
COc1cccc(-c2cn3nc(C)c(C)nc3n2)c1	20µM	.	.	.	.	?
Cc1ccc(N(C)S(=O)(=O)c2nnc(NC(=O)c3ccco3)s2)cc1	3.98µM!	?	?	.	/	.
O=C(CCS(=O)(=O)c1ccc(Br)cc1)NC1CCCC1	44.7µM	50.1µM	50.1µM	.	/	.
CCN(CC)CCC(c1ccc(OC)cc1)c1c(OC)cc(OC)c2c(C)cc(=O)oc12 (stereo not drawn)	/	/	.	.	/	.
Cc1cc(CN2CCN(c3cccc(C)c3C)CC2)cs1	.	.	.	.	/	/
CCCCC1=CC2=C(c3ccco3)C(=O)C(C)(OC(=O)c3ccc(OC)cc3)C(=O)C2=CN1CCOC (stereo not drawn)	?	40µM	?	.	/	.
CCOc1ccccc1N1CCN(C(=O)NC2CCCCC2)CC1	.	.	.	.	/	.
Cc1cccn2c(=O)c3cc(C#N)c(=N)n(CCN4CCOCC4)c3nc12	.	50.1µM	.[11.4 µM]	.	/	.
COc1ccccc1-c1nc(C#N)c(NCc2ccc(F)cc2)o1	?	50.1µM	.	?	/	.
O=C(O)c1cccc2c1/C(=N/Nc1ccc([N+](=O)[O-])cc1[N+](=O)[O-])c1ccccc1-2	?	?	.	.	/	.
CCC(=O)NC(=S)NNC(=O)c1ccc(OC)cc1	22µM	.	22µM	.	.	56µM
O=C(NCCO)c1ccc2c3n(nc2c1)-c1ccc(Cl)cc1CO3	.[12.7 µM]	.	.	.	/	89.1µM
Cc1ccc2c(c1)c1c(n2CC(O)Cn2c(C)nc3ccccc32)/C(=N\O)CCC1 (stereo not drawn)	17.8µM	?	?	.	.	.

High-throughput results from PubChem.
